Results as given in PubChem BioAssay (NCATS).
Several values for one entry are separate records, joined by “and”; a condition that tells them apart may be missing. Equal values may be shown once. Records with an inconclusive call do not appear. Activity calls are given as the source filed them. Unless noted, calls come from the whole dose curve; as a rule, active = well fitted curve in the direction sought with a large enough effect; inconclusive = small, poorly fitted or top-dose-only effect, or another doubt; inactive = no such curve, though single readings can be large; an effect the other way counts as inactive or inconclusive.

What was measured:
WaGa = test: qHTS assay to identify novel small-molecules to repurpose for Merkel cell carcinoma treatment (AID 1296009); conditions: MCC and control cell lines, CellTiter-Glo viability, 72 h; series mostly up to 46 µM; note: nearly all actives have a fitted effect of over 60% in size; note: potency is the fitted concentration of half-maximal effect
How it was run: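 72 hr, 37 degree celsius; NPC 8-pt / MIPE 11-pt dose response; compound pinned in DMSO; CellTiter-Glo, 10 min RT, luminescence; normalized to no-cell and DMSO controls.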

C33A = test: Primary qHTS to identify gynecologic anti-cancer compounds using libraries of approved drugs and bioactive compounds (AID 1345084); conditions: Gynecologic cancer cell panel viability, ATPlite luminescence, 48 h; series mostly up to 57.5 µM; note: nearly all actives have a fitted effect of over 55% in size; note: potency is the fitted concentration of half-maximal effect
How it was run: (§1)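 Cells, 1,000 per well, plated 16 h, then exposed 48 h at 37 C to compounds. Viability by ATPlite luminescence after 15 min at room temperature.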

CASKI = test: as above; conditions: Gynecologic cancer cell panel viability, ATPlite luminescence, 48 h; series mostly up to 57.5 µM
How it was run: as §1

Es-2 = test: as above; conditions: Gynecologic cancer cell panel viability, ATPlite luminescence, 48 h; series mostly up to 57.5 µM
How it was run: as §1

HeLa = test: as above; conditions: Gynecologic cancer cell panel viability, ATPlite luminescence, 48 h; series mostly up to 57.5 µM
How it was run: as §1

Hek293T = test: as above; conditions: Gynecologic cancer cell panel viability, ATPlite luminescence, 48 h, control line for the selectivity index; series mostly up to 57.5 µM
How it was run: as §1

JEG-3 = test: as above; conditions: Gynecologic cancer cell panel viability, ATPlite luminescence, 48 h; series mostly up to 57.5 µM
How it was run: as §1

OV90 = test: as above; conditions: Gynecologic cancer cell panel viability, ATPlite luminescence, 48 h; series mostly up to 57.5 µM
How it was run: as §1

PA-1 = test: as above; conditions: Gynecologic cancer cell panel viability, ATPlite luminescence, 48 h; series mostly up to 57.5 µM
How it was run: as §1

SKOV3 = test: as above; conditions: Gynecologic cancer cell panel viability, ATPlite luminescence, 48 h; series mostly up to 57.5 µM
How it was run: as §1

Tov-21-G = test: as above; conditions: Gynecologic cancer cell panel viability, ATPlite luminescence, 48 h; series mostly up to 57.5 µM
How it was run: as §1

Tov112D = test: as above; conditions: Gynecologic cancer cell panel viability, ATPlite luminescence, 48 h; series mostly up to 57.5 µM
How it was run: as §1

[1] = Drug repurposing screens with cells derived from glioblastoma tumor samples (AID 1345199); conditions: GBM patient neurospheres viability, ATP luminescence, 48 h; note: nearly all actives have a fitted effect of over 40% in size; note: potency is the fitted concentration of half-maximal effect; for activity, negative = cell killing: % is set by controls: 0 for no effect and ±100 for the full control effect
How it was run: (§2)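 Four patient lines of CD133+ GBM neurospheres were screened at several concentrations; hits were retested in those lines plus three slower-growing GBM lines, using 48-hour treatment and ATP-based viability.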

astro = test: as above; conditions: viability, ATP luminescence, 48 h; series mostly up to 45.9 µM
How it was run: as §2

[2] = target: Nuclear receptor subfamily 1 group I member 2 (Rattus norvegicus) (UniProt Q9R1A7); test: qHTS assay for small molecule activators of the rat pregnane X receptor (rPXR) signaling pathway (AID 651751; call rule not given here; note: 0% is about no effect); conditions: rPXR reporter cells, luciferase (One-Glo), 24 h
Chain of Nuclear receptor subfamily 1 group I member 2 (Rattus norvegicus) (Q9R1A7 whole entry, looked up): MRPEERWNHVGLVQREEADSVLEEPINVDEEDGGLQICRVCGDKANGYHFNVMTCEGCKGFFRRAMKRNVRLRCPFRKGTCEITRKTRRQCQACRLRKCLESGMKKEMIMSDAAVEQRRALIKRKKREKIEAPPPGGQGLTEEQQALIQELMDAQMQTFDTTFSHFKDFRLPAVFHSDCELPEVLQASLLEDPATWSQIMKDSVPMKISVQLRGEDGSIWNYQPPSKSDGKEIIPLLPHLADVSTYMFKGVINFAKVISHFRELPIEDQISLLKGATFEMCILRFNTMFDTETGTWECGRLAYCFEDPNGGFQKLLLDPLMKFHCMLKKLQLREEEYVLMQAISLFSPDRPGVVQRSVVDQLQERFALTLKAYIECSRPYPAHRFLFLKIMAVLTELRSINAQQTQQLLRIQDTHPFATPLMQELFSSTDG

[3] = qHTS assay for small molecule activators of the human pregnane X receptor (PXR) signaling pathway (AID 720659; call rule not given here; note: 0% is about no effect)
CAOV3 = test: Primary qHTS to identify gynecologic anti-cancer compounds using libraries of approved drugs and bioactive compounds (AID 1345084); conditions: Gynecologic cancer cell panel viability, ATPlite luminescence, 48 h; series mostly up to 57.5 µM; note: nearly all actives have a fitted effect of over 55% in size; note: potency is the fitted concentration of half-maximal effect
How it was run: as §1

[4] = at 45.9 µM (top of the series), tumour line B
[5] = at 45.9 µM (top of the series), tumour line D
[6] = at 46 µM (top of the series), tumour line A
[7] = at 46.1 µM (top of the series), tumour line C

N[C@H](C(=O)O)c1ccc(O)cc1
inactive: Potency (WaGa) | Potency (C33A) | Potency (CASKI) | Potency (Es-2) | Potency (HeLa) | Potency (Hek293T) | Potency (JEG-3) | Potency (OV90) | Potency (PA-1) | Potency (SKOV3) | Potency (Tov-21-G) | Potency (Tov112D) | activity, negative = cell killing [1, 4] -10.5% | activity, negative = cell killing [1, 5] -7.17% | activity, negative = cell killing [1, 6] -28.4% | activity, negative = cell killing [1, 7] -10.2% | Potency (astro)

Cc1cccc(Nc2cc(Cl)nc(SCC(=O)O)n2)c1C
inactive: Potency (WaGa) | Potency (C33A) | Potency (CASKI) | Potency (Es-2) | Potency (HeLa) | Potency (Hek293T) | Potency (JEG-3) | Potency (OV90) | Potency (PA-1) | Potency (SKOV3) | Potency (Tov-21-G) | Potency (Tov112D) | activity, negative = cell killing [1, 4] -5.07% | activity, negative = cell killing [1, 5] -15.1% | activity, negative = cell killing [1, 6] -33.3% | activity, negative = cell killing [1, 7] 0.18% | Potency (astro) | max response [2] -4.85% | outcome [3]

NC(=O)NC(=O)Cc1ccccc1
inactive: Potency (WaGa) | Potency (C33A) | Potency (CASKI) | Potency (Es-2) | Potency (HeLa) | Potency (Hek293T) | Potency (JEG-3) | Potency (OV90) | Potency (PA-1) | Potency (SKOV3) | Potency (Tov-21-G) | Potency (Tov112D) | activity, negative = cell killing [1, 4] 5.96% | activity, negative = cell killing [1, 5] 3.38% | activity, negative = cell killing [1, 6] -32.3% | activity, negative = cell killing [1, 7] -5.24% | Potency (astro)

CC(O)COc1ccccc1 (centres undefined)
inactive: Potency (WaGa) | Potency (C33A) | Potency (CASKI) | Potency (Es-2) | Potency (HeLa) | Potency (Hek293T) | Potency (JEG-3) | Potency (OV90) | Potency (PA-1) | Potency (SKOV3) | Potency (Tov-21-G) | Potency (Tov112D) | activity, negative = cell killing [1, 4] -16.3% | activity, negative = cell killing [1, 5] 2.5% | activity, negative = cell killing [1, 6] -19.2% | activity, negative = cell killing [1, 7] -0.412% | Potency (astro) | max response [2] 0.833% | outcome [3]

O=S(=O)(O)c1cc(I)c(O)c2ncccc12
inactive: Potency (WaGa) | Potency (C33A) | Potency (CASKI) | Potency (Es-2) | Potency (HeLa) | Potency (Hek293T) | Potency (JEG-3) | Potency (OV90) | Potency (PA-1) | Potency (SKOV3) | Potency (Tov-21-G) | Potency (Tov112D) | activity, negative = cell killing [1, 4] -21.6% | activity, negative = cell killing [1, 5] -2.75% | Potency (astro)

Cc1ccc2nc(N)[nH]c(=O)c2c1Sc1ccncc1
active: Potency (WaGa) 3.35 µM | Potency (JEG-3) 6.31 µM | Potency (Tov112D) 3.55 µM | Potency ([1]; tumour line A) 7.08 µM
inactive: Potency (C33A) | Potency (CAOV3) | Potency (Es-2) | Potency (Hek293T) | Potency (OV90) | Potency (PA-1) | Potency (SKOV3) | Potency (Tov-21-G) | activity, negative = cell killing [1, 5] -18.7% | activity, negative = cell killing [1, 7] -42.8%

Oc1cccc(O)c1
inactive: Potency (WaGa) | Potency (C33A) | Potency (CASKI) | Potency (Es-2) | Potency (HeLa) | Potency (Hek293T) | Potency (JEG-3) | Potency (OV90) | Potency (PA-1) | Potency (SKOV3) | Potency (Tov-21-G) | Potency (Tov112D) | activity, negative = cell killing [1, 4] -16.6% | activity, negative = cell killing [1, 5] -5.28% | activity, negative = cell killing [1, 7] 27.8% | Potency (astro) | max response [2] 4.18% | outcome [3]

Cc1cc(O)cc2c1O[C@](C)(CCC[C@H](C)CCC[C@H](C)CCCC(C)C)CC2
inactive: Potency (WaGa) | Potency (C33A) | Potency (CASKI) | Potency (Es-2) | Potency (HeLa) | Potency (Hek293T) | Potency (JEG-3) | Potency (OV90) | Potency (PA-1) | Potency (SKOV3) | Potency (Tov-21-G) | Potency (Tov112D) | activity, negative = cell killing [1, 7] -14.5% | Potency (astro)
active: Potency ([1]; tumour line A) 5.01 µM | Potency ([1]; tumour line B) 17.8 µM | Potency ([1]; tumour line D) 35.5 µM

CC(=O)NC(Cc1ccccc1)C(=O)O (centres undefined)
inactive: Potency (WaGa) | Potency (C33A) | Potency (CASKI) | Potency (Es-2) | Potency (HeLa) | Potency (Hek293T) | Potency (JEG-3) | Potency (OV90) | Potency (PA-1) | Potency (SKOV3) | Potency (Tov-21-G) | Potency (Tov112D) | activity, negative = cell killing [1, 4] -12.3% | activity, negative = cell killing [1, 5] -6.53% | activity, negative = cell killing [1, 6] -20.1% | activity, negative = cell killing [1, 7] -23.9% | Potency (astro)

CC1(C)Oc2ccc(C#N)cc2[C@@H](N2CCCC2=O)[C@@H]1O
inactive: Potency (WaGa) | Potency (C33A) | Potency (CASKI) | Potency (Es-2) | Potency (HeLa) | Potency (Hek293T) | Potency (JEG-3) | Potency (OV90) | Potency (PA-1) | Potency (SKOV3) | Potency (Tov-21-G) | Potency (Tov112D) | activity, negative = cell killing [1, 4] -7.82% and 2.52% | activity, negative = cell killing [1, 5] -4.19% and -0.466% | activity, negative = cell killing [1, 6] -32.5% and -12.3% | activity, negative = cell killing [1, 7] -7.78% and -4.72% | Potency (astro)

NC(=O)NNc1ccccc1
inactive: Potency (WaGa) | Potency (C33A) | Potency (CASKI) | Potency (Es-2) | Potency (HeLa) | Potency (Hek293T) | Potency (JEG-3) | Potency (OV90) | Potency (PA-1) | Potency (SKOV3) | Potency (Tov-21-G) | Potency (Tov112D) | activity, negative = cell killing [1, 4] -9.66% and -3.84% | activity, negative = cell killing [1, 5] -10.5% and 5.37% | activity, negative = cell killing [1, 6] -34.9% | activity, negative = cell killing [1, 7] -25.2% and -16.9% | Potency (astro)

COc1cc(C(=O)N2CCOCC2)cc(OC)c1OC
inactive: Potency (WaGa) | Potency (C33A) | Potency (CASKI) | Potency (Es-2) | Potency (HeLa) | Potency (Hek293T) | Potency (JEG-3) | Potency (OV90) | Potency (PA-1) | Potency (SKOV3) | Potency (Tov-21-G) | Potency (Tov112D) | activity, negative = cell killing [1, 4] 8.47% and -7.54% | activity, negative = cell killing [1, 5] 3.68% and -23% | activity, negative = cell killing [1, 6] -14.2% | activity, negative = cell killing [1, 7] -7.33% and -2.64% | Potency (astro)
